Measured values published in publication PMC9911399, “Two distinct binding modes provide the RNA-binding protein RbFox with extraordinary sequence specificity”.
Positions count from the first letter of the chain named. Over roughly 16,000 sequences, “ka relative to ugcaugu” has its median near 0.0091; the highest 2% begin near 0.032. This is one part of a sample in which the highest values are shown more often than they occur.

T1: RBFOX1 RRM (Homo sapiens, UniProt Q9NWB1 109-208)
T1 sequence: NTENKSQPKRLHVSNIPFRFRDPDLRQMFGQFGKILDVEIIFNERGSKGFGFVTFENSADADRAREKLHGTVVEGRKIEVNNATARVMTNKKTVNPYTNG

B1: AUGGGUC (DNA:RNA)
RNA: GGGAGACCGGAAUUCAGAUUGUCCAUGGGUCUUAAAUCCCGUCGUAGCCACCA
DNA 1: CAATCTGAATTCCGGTCTCCC
DNA 2: TGGTGGCTACGACGGGATT
B2: ACGAACG (DNA:RNA)
RNA: B1 RNA with U26C, G28A, G29A, U30C, C31G
DNA 1: CAATCTGAATTCCGGTCTCCC
DNA 2: TGGTGGCTACGACGGGATT
B3: GAGUUAU (DNA:RNA)
RNA: B1 RNA with A25G, U26A, G28U, G29U, U30A, C31U
DNA 1: CAATCTGAATTCCGGTCTCCC
DNA 2: TGGTGGCTACGACGGGATT
B4: CUAGUUG (DNA:RNA)
RNA: B1 RNA with A25C, G27A, G29U, C31G
DNA 1: CAATCTGAATTCCGGTCTCCC
DNA 2: TGGTGGCTACGACGGGATT
B5: UGCUAGU (DNA:RNA)
RNA: GGGAGACCGGAAUUCAGAUUGUCCUGCUAGUUUAAAUCCCGUCGUAGCCACCA
DNA 1: CAATCTGAATTCCGGTCTCCC
DNA 2: TGGTGGCTACGACGGGATT
B6: CUGCUAG (DNA:RNA)
RNA: B1 RNA with A25C, G28C, G29U, U30A, C31G
DNA 1: CAATCTGAATTCCGGTCTCCC
DNA 2: TGGTGGCTACGACGGGATT
B7: UGCUUGA (DNA:RNA)
RNA: B5 RNA with A29U, U31A
DNA 1: CAATCTGAATTCCGGTCTCCC
DNA 2: TGGTGGCTACGACGGGATT
B8: UUGCUGC (DNA:RNA)
RNA: B1 RNA with A25U, G28C, G29U, U30G
DNA 1: CAATCTGAATTCCGGTCTCCC
DNA 2: TGGTGGCTACGACGGGATT
B9: UGAUUGC (DNA:RNA)
RNA: B5 RNA with C27A, A29U, U31C
DNA 1: CAATCTGAATTCCGGTCTCCC
DNA 2: TGGTGGCTACGACGGGATT
B10: UGCUUGC (DNA:RNA)
RNA: B5 RNA with A29U, U31C
DNA 1: CAATCTGAATTCCGGTCTCCC
DNA 2: TGGTGGCTACGACGGGATT
B11: UGCUUAA (DNA:RNA)
RNA: B5 RNA with A29U, G30A, U31A
DNA 1: CAATCTGAATTCCGGTCTCCC
DNA 2: TGGTGGCTACGACGGGATT
B12: UUGAUGC (DNA:RNA)
RNA: B1 RNA with A25U, G28A, G29U, U30G
DNA 1: CAATCTGAATTCCGGTCTCCC
DNA 2: TGGTGGCTACGACGGGATT

Molecular target: T1, RBFOX1 RRM
Assay: EMSA; HiTS-Eq, 1 nM pool, 10 min; buffer printed only for the single-RNA assays: 10 mM Tris pH 7.5, 150 mM NaCl, 3.4 mM EDTA, 0.001% NP-40, 30 C
Details: tags: His6 N-terminal (pET28a); label: 5' 32P
Procedure, shortened: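 Purified RbFox RRM (wild type or mutant) was equilibrated for 10 min in 50 µL with 1 nM of a 5′-radiolabelled pool of RNA with 7 randomized nucleotides, its flanks annealed to DNA oligonucleotides, across increasing protein concentrations. Free RNA was separated by 8% native PAGE, excised, reverse-transcribed, PCR-barcoded and sequenced on an Illumina HiSeq 2500. Relative association constants came from read-count changes of each variant against the control reaction, normalised to the cognate motif.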

Binder | binding signal
B1 | 0.0197 KA relative to UGCAUGU
B2 | 0.0126 KA relative to UGCAUGU
B3 | 0.00747 KA relative to UGCAUGU
B4 | 0.0137 KA relative to UGCAUGU
B5 | 0.0309 KA relative to UGCAUGU
B6 | 0.0317 KA relative to UGCAUGU
B7 | 0.0378 KA relative to UGCAUGU
B8 | 0.0167 KA relative to UGCAUGU
B9 | 0.0265 KA relative to UGCAUGU
B10 | 0.088 KA relative to UGCAUGU
B11 | 0.0138 KA relative to UGCAUGU
B12 | 0.0187 KA relative to UGCAUGU
